Consider 109 sequences from PubChem BioAssay AID1347426 (Functional Genomics Laboratory (NCATS/FGL), 2020).

Among all 31,000 sequences or so, about 1,400 (4.5%) were called active.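 The calls were made as follows: active = median seed-adjusted z-score above 1 or below -1; inactive = the rest.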 The full list was thinned out, with actives kept by preference.

The nature of this experiment: Novel Modifiers of Survival Motor Neuron (SMN) Protein: Gene Identification via Genome-wide siRNA Screen.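 Also: luminescence tracks full-length SMN protein made from the SMN2 reporter.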 The note with it: HEK293T SMN2-luciferase reporter, siRNA knockdown, 72 h; actives lie on both sides. Summed up: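 Genome-wide siRNA screen (10418 genes, 3 siRNAs each, 1 pmol per well) by reverse transfection in HEK293T cells stably carrying an SMN2-luciferase reporter; luminescence after 72 hours, normalized to negative-control siRNA, log10-transformed, MAD-scored.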
For the sequence UACCAGAUCUCAAAAAGAATT against CCR5, the median seed-adjusted z-score was -0.0281 (inactive).

GAGUCGAACUUUACUGUCUTT against MLL2: the median seed-adjusted z-score was -2.11 (active).

Consider ACAUCUGCCUGAUCUCAUATT against INDO, for which the median seed-adjusted z-score was 0.0511 (inactive).

Take CUUGCACUCCUGUCCAUAATT against AP3B1: the median seed-adjusted z-score was 0.31 (inactive).

As for GAACAGUCCCUGGUUCCCATT against ECSIT, the median seed-adjusted z-score is -0.116 (inactive).

Take GGCCUAUUUCCAAACCGAUTT against RICS: the median seed-adjusted z-score is 0.665 (inactive).

With GGCUAAGAAUGACCAUUAUTT against NPR2, the median seed-adjusted z-score was 0.0712 (inactive).

As to GCUUACUAGUUUGAACGGATT against SPATA5, the median seed-adjusted z-score is -1.04 (active).

As for CCUCGUCGAUCGUGCAUCUTT against ADRA2C, the median seed-adjusted z-score was 0 (inactive).

On to CAGUGCUCAUGGAACUCUUTT against HMGCS2, for which the median seed-adjusted z-score is -0.465 (inactive).

GGAAAUCCUUCAUAUACAATT against ZNF549: the median seed-adjusted z-score is 0.0114 (inactive).

As for CAAUGUCCGGAAGCAGUUUTT against ACAD8, the median seed-adjusted z-score was 1.06 (active).

Turning to AAGGUAAAAUUGAAGAGUUTT against SERPINB9, the median seed-adjusted z-score is 0 (inactive).

As to GGACAACAACUGAAAUGUATT against ZIM3, the median seed-adjusted z-score was -0.02 (inactive).

Regarding GCUUAUUAGCCUCCAAUUUTT against ZSCAN5A, the median seed-adjusted z-score was 0.31 (inactive).

For GAACUAGGAGAUACAAUAUTT against ELOVL6, the median seed-adjusted z-score is 0.742 (inactive).

For the sequence CCAGAAACGUACACCUGAUTT against COX7B, the median seed-adjusted z-score was -1.16 (active).

GCUGGUGACUGAGUUUUCATT against NOB1: the median seed-adjusted z-score is -0.0844 (inactive).

As to CCAGGCUAUCUUUCCGAUATT against PTPN3, the median seed-adjusted z-score is -0.535 (inactive).

For CAUCAUGACAUGUAUGAUUTT against PAFAH1B3, the median seed-adjusted z-score is -0.381 (inactive).

Take GAUCCAAUGUAAACGUGGATT against GRLF1: the median seed-adjusted z-score was 0.0307 (inactive).

As to CCAACAAUUUAGUAGUUAUTT against TBP, the median seed-adjusted z-score was -1.25 (active).

Turning to ACAUCUAUUUGUGACCUUATT against NHLH2, the median seed-adjusted z-score was 0 (inactive).

For the sequence GCAUGUUAAUGGGUUUAAUTT against GNAS, the median seed-adjusted z-score is -0.531 (inactive).

For the sequence ACAUGAUCUUGGACCUGGATT against CSNK2B, the median seed-adjusted z-score was -1.62 (active).

With GAAGAGAACUCUAAGAUCATT against CAMK1G, the median seed-adjusted z-score was -0.358 (inactive).

For GCUAAUCAUUGAGUAUGCATT against KLHL10, the median seed-adjusted z-score was 0.0708 (inactive).

CGAAGGCCUUGUGAACAGATT against FOSL1: the median seed-adjusted z-score is -0.431 (inactive).

As for GCAGGGUCAUUACGACUCATT against PAX9, the median seed-adjusted z-score was -1.16 (active).

For the sequence AGCUCCCUGCCUUUAAUAATT against CHPF, the median seed-adjusted z-score is 0.248 (inactive).

Take CACUAUAUCUAUAUCGAAATT against PLD1: the median seed-adjusted z-score is 0.518 (inactive).

Turning to GGAAGAAACCAUUACAAUATT against SNAPC3, the median seed-adjusted z-score was -1.72 (active).

Regarding GCAUAUAUCAAGAAUUCAATT against CLIC4, the median seed-adjusted z-score was -0.498 (inactive).

As for GGGCUAGAUCUGUAUCUUATT against TSC22D3, the median seed-adjusted z-score is 0.0129 (inactive).

Take GGGCGGUACUUUACAACUATT against KCTD9: the median seed-adjusted z-score was 1.31 (active).

For AGGAGGUUACGGCACAAAATT against STK11, the median seed-adjusted z-score is 0.348 (inactive).

In the case of AAACAACUCGAUUUCGAAATT against PCDHB13, the median seed-adjusted z-score was -0.293 (inactive).

For the sequence GGAUGGGCCUUGAAGCCUUTT against GPR97, the median seed-adjusted z-score was -0.0155 (inactive).

With GCAGAUAAGUGAACGAGAUTT against SAMHD1, the median seed-adjusted z-score is -1.33 (active).

With AGAAGGUGACUCAAAGAAUTT against WFDC1, the median seed-adjusted z-score was 0.152 (inactive).

Regarding CAAUGUUACCAAAACCGAATT against ACVR1C, the median seed-adjusted z-score was -0.0005 (inactive).

ACUCAACUCUGAUACUCCATT against DMRTC2: the median seed-adjusted z-score was 0 (inactive).

On to GGCCUAUGCAAAAAGAGGATT against BAD, for which the median seed-adjusted z-score is 0 (inactive).

In the case of GGUUUGGAGCGAGAGUGGATT against ASB10, the median seed-adjusted z-score is 0 (inactive).

Consider GACUAGUUUUGAUCAGGAATT against ZBTB5, for which the median seed-adjusted z-score is 0.314 (inactive).

For the sequence GCAUGAACUGAAACCCAAUTT against SMURF1, the median seed-adjusted z-score is -1.4 (active).

On to GACAAUAUCCUACCCAUUUTT against SLC25A16, for which the median seed-adjusted z-score is 0.0479 (inactive).

CUAUCAAUCCCAGCACUAATT against CDKL3: the median seed-adjusted z-score is 0.243 (inactive).

On to GGAAAUUAGAUACCGAGGATT against SLC25A30, for which the median seed-adjusted z-score was 0 (inactive).

As to GCACUUAUAUGACAGCGAATT against SIM1, the median seed-adjusted z-score was -0.0177 (inactive).

Turning to GGCAGAACCUAUACCAGAATT against MED6, the median seed-adjusted z-score is -2.15 (active).

Take GAAGUCACGUCACUACUUATT against ZNF644: the median seed-adjusted z-score is 0.389 (inactive).

As to GGAACACGCUGACAGGACATT against FZR1, the median seed-adjusted z-score was 0.729 (inactive).

In the case of CCCACAUUCUUGUCCGGCATT against ADAMTS4, the median seed-adjusted z-score is -0.0153 (inactive).

On to GGAUAAUAAGGAUCUAUUUTT against CPNE3, for which the median seed-adjusted z-score was 0.109 (inactive).

GAUUGACCUGCGUUACGAATT against ADCK2: the median seed-adjusted z-score was 0.0823 (inactive).

In the case of AGACAGUGUGGGUCCUGGATT against CD300E, the median seed-adjusted z-score is 0.337 (inactive).

Take GCUCGUAAACUAGCUAAUATT against RCOR3: the median seed-adjusted z-score was 0.0446 (inactive).

For CCUUUACUUUCUAUAGAAATT against ZNF573, the median seed-adjusted z-score was -0.169 (inactive).

Consider GCACGUUUGAGUACGAAUATT against SFPQ, for which the median seed-adjusted z-score is -1.15 (active).

Consider CAUCAAUGAGGUAUACUAUTT against DYRK1B, for which the median seed-adjusted z-score was 0.29 (inactive).

Consider GAUUACUUCUUGACUAUCATT against OCRL, for which the median seed-adjusted z-score was -0.545 (inactive).

As for GAGUCACAUUUGAGGUUCATT against CSF2RA, the median seed-adjusted z-score is -0.227 (inactive).

As for GGAACGAGGUGUCAGCUCUTT against RFXANK, the median seed-adjusted z-score is -0.0665 (inactive).

As to GACUAAAUCAGUUACCGAATT against MED17, the median seed-adjusted z-score is -2.06 (active).

ACUUAAUGCCUGCCUAUUATT against CYP21A2: the median seed-adjusted z-score is -0.26 (inactive).

Consider CAAGCUACGUAGAGAUCUATT against KIFC1, for which the median seed-adjusted z-score was 0.0417 (inactive).

GGAUGUGGUAGUACAGAAATT against PSMD2: the median seed-adjusted z-score was -1.44 (active).

For CAAACAUCUAUGCAGCAAATT against MS4A8B, the median seed-adjusted z-score is 0.207 (inactive).

Turning to CCAUAAAUGCUACGAAUAUTT against EGFR, the median seed-adjusted z-score is 0.263 (inactive).

Take GCUUUCCGAUGAUGAGAGATT against LEO1: the median seed-adjusted z-score was 1.2 (active).

With GCAGAAUUGGAGACGGAAATT against DNALI1, the median seed-adjusted z-score was 0.699 (inactive).

GGGAUUGAGUUAAAACUAUTT against SOX7: the median seed-adjusted z-score was -0.387 (inactive).

Take GGAUUUUAUUCUUCACCGUTT against RBMS3: the median seed-adjusted z-score was 0.0976 (inactive).

With GGUUAUACUCGGGCAGAGATT against NDUFS5, the median seed-adjusted z-score was -1.35 (active).

As to GGAUGCAGAACGACGUGAATT against SLC25A10, the median seed-adjusted z-score was -0.571 (inactive).

For the sequence AGCCUUUAGUGUCCGUUCATT against ZNF347, the median seed-adjusted z-score was 0 (inactive).

As to GGAAGACUAGGAAUCGGAATT against NYX, the median seed-adjusted z-score is 0.0685 (inactive).

For the sequence GCUUCUAUAUUCAUGCUAATT against DDX6, the median seed-adjusted z-score was 1.12 (active).

CAGUUUGCUCUAUCAGUAATT against PSTPIP2: the median seed-adjusted z-score was 0.0136 (inactive).

Regarding CUUUCUAGCAGUCACCAUATT against CIR, the median seed-adjusted z-score is -0.197 (inactive).

As to CAGUGGAUAUAUCCAGUCATT against RAB20, the median seed-adjusted z-score is -0.334 (inactive).

GAUCAUCUCUGAAACAGCATT against GYG1: the median seed-adjusted z-score is 0.119 (inactive).

Turning to GCACAUCAAGUUCUAUACATT against SLCO2A1, the median seed-adjusted z-score was -0.0778 (inactive).

On to CCCACCAUGUUACAAGACATT against POLR2G, for which the median seed-adjusted z-score is -4.19 (active).

Turning to GCUUACGGCUUGUACCUGATT against SFRS17A, the median seed-adjusted z-score was -0.389 (inactive).

As to CGGUCCAAAUUGAAAGCGATT against STX1B, the median seed-adjusted z-score is 0.229 (inactive).

As to AGUGGGUGCUGAACCAUGATT against FES, the median seed-adjusted z-score is 0.402 (inactive).

As to GCACAUGUUUGGAGGAUUUTT against ZNRF2, the median seed-adjusted z-score is 0 (inactive).

On to CAACCAAAGUCGAAUAUGATT against PLK1, for which the median seed-adjusted z-score was -2.57 (active).

Turning to CAAGGAGAGGCAUAACGUATT against DNASE1L3, the median seed-adjusted z-score was 0.0678 (inactive).

Turning to GGCGACUGUUUAUACAUGATT against ALDH7A1, the median seed-adjusted z-score is -0.406 (inactive).

For the sequence GCAUAAAUGAAAUCUCGGATT against ZMYND8, the median seed-adjusted z-score was -0.065 (inactive).

As to GAACAGGCGUGCCAAGUCUTT against MIXL1, the median seed-adjusted z-score was -0.204 (inactive).

In the case of GUAUUCCAGCGAAUCCGAUTT against PAK7, the median seed-adjusted z-score is -0.202 (inactive).

For the sequence GUAACAACAAAUACUCAUATT against KCTD10, the median seed-adjusted z-score was -0.506 (inactive).

For GCAUCGUGGGCAUAGCGUATT against PCSK6, the median seed-adjusted z-score is 0 (inactive).

Turning to GAAUUACAGUGACAGUUCATT against AP3M1, the median seed-adjusted z-score was 0 (inactive).

Regarding CCCUAUGAGUGUCAACAAUTT against ZNF799, the median seed-adjusted z-score is -1.02 (active).

Take GUCCUGAAGUCACUCCGAUTT against FUT10: the median seed-adjusted z-score was -0.629 (inactive).

As to GUAACAACAUCAUCCUAGATT against HSPG2, the median seed-adjusted z-score is 0.478 (inactive).

Consider GAAACUUGAUUGAUCUUUATT against MITF, for which the median seed-adjusted z-score was -0.249 (inactive).

With GUGUGAAGGUAGACCGUGATT against SPATA20, the median seed-adjusted z-score was 0 (inactive).

With GCAGCAUUAUAGUCGUAUUTT against PRSS7, the median seed-adjusted z-score is 0.0614 (inactive).

Turning to AGAAUGCACCAAACAAACATT against DOLPP1, the median seed-adjusted z-score is 0.00977 (inactive).

Consider CUUCUGAACUCGGUCCUCATT against SLC5A5, for which the median seed-adjusted z-score is 1.01 (active).

For CAGCAUUCUUUAUCUCGUATT against FZD3, the median seed-adjusted z-score is -0.0208 (inactive).

GCACUAUCCAGUUUGUGGATT against TUBA3E: the median seed-adjusted z-score was -0.35 (inactive).

Turning to CGGCCGCUCUAUAAGCUGATT against LLGL1, the median seed-adjusted z-score was -1.13 (active).
